This is a sample that favours compounds with a hit; in the whole collection about 9.4% have one here.
SMN2 splice enh – SMN2 splice variant enhancement | Potency, µM (highest dose often 46.1 µM), for inactives: top-dose activity change, positive = activation, most hits filed as activators | HEK293 SMN2-luciferase splicing reporter, luminescence, 30-36 h | 210,000 tested, 2.8% active | AID 1458; also: % of control where 0% means no effect; nearly all actives have a fitted effect of over 55% in size
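HEK293 cells carry an SMN2 […]–luciferase reporter in which exon 7 inclusion puts luciferase in frame. Cells were plated 10-12 h before compound addition, then incubated 30-36 h at 37C. ONE-Glo luminescence was read; sodium butyrate at 4.5 mM final served as control.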
ELG1 repair inh – inhibitors of ELG1-dependent DNA repair in HEK293T cells; Potency, µM (titrated, usually from 46.1 µM), without a hit: top-dose activity change, negative = inhibition, usual class: inhibitors; 330,000 tested, 2.3% active; HEK293T ELG1-luciferase reporter, luminescence, 16 h; DNA damage induced by 5-fluorouridine; also: % is scaled to controls: 0 for no effect and ±100 for the full control effect; nearly all actives have a fitted effect of over 55% in size
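HEK293T cells expressing luciferase-tagged ELG1 (2,000/well) received 5-Fluorouridine plus compound or DMSO for 16 hr at 37 °C. Luciferase was read by ONE-Glo luminescence after 30 min at room temperature.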
FLuc modulator – counter-screen for miR-21 project: firefly luciferase inhibitors or activators; P08659; purified FLuc, Km substrates, luminescence inhibition; Potency, µM (top dose mostly 57.5 µM), for the others: at the top dose activity change, negative = inhibition, usual class: inhibitors; 360,000 tested, 6.9% active; AID 588342;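 also: plate controls were vehicle for no effect and reference inhibitor for full effect; nearly all actives have a fitted effect of over 55% in size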
Target sequence (P08659 whole entry, looked up): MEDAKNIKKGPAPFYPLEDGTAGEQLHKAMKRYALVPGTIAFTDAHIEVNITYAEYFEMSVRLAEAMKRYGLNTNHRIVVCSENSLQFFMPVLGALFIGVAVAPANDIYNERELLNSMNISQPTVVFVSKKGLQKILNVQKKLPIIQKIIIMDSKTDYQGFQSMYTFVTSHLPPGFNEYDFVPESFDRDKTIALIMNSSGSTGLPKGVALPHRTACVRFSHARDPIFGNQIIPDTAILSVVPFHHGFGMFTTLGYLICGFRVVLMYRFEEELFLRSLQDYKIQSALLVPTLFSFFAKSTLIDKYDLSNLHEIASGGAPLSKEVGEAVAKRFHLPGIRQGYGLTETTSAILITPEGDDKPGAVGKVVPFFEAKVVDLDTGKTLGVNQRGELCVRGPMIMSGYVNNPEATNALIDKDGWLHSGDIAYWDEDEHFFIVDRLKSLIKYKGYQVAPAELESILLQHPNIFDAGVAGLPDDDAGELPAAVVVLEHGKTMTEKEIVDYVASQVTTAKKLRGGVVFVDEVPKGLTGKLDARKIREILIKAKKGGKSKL
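Purified P. pyralis luciferase (10nM final) with 10uM D-luciferin and 10uM ATP (Km levels) in 50mM Tris acetate pH 7.5, 10mM Mg acetate, 0.01% Tween-20, 0.05% BSA; qHTS 6-point titration, ~60 µM downward; luminescence read.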
NPC1 promoter act – NPC1 promoter activation | Huh7 NPC1 promoter luciferase reporter, 24 h | Potency, µM (doses to about 9.22 µM), for inactives: at the highest dose activation, usual class: activators | 320,000 tested, 2.4% active | AID 485313; also: % of control where 0% means no effect; nearly all actives have a fitted effect of over 60% in size
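Stably transfected Huh7 (NPC1 promoter→luciferase), 1500 cells/well in Opti-MEM + 10% FBS, 2 h settle, then compound 24 h at 37 °C. Luminescence after 10 min with Amplite reagent.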
Rab9 prom act – Rab9 promoter activation | Huh7 Rab9 promoter-luciferase reporter, luminescence, 24 h | 320,000 tested, 2.8% active | Potency, µM (doses to about 9.22 µM), for the others: at the highest dose activation, negative = inhibition, most hits filed as activators | AID 485297; also: % of control where 0% means no effect; nearly all actives have a fitted effect of over 60% in size
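Measured in stably transfected Huh7 cells bearing a Rab9 promoter–luciferase construct: 24 h compound treatment at 37 °C, followed by luminescence detection.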
ELG1 genotox – genotoxicity induction in ELG1-luciferase HEK293T cells; HEK293T ELG1-luciferase reporter, luminescence, 16 h; Potency, µM (doses to about 46 µM), inactives show at the highest dose activity change, positive = activation, usual class: activators; 330,000 tested, 1.3% active; also: % of control where 0% means no effect; nearly all actives have a fitted effect of over 60% in size
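Cells (2,000/well) expressing the ELG1-luciferase fusion are dosed by pin tool and kept 16 hr at 37 °C, 5% CO2. Signal comes from ONE-Glo luciferase reagent after 30 min at room temperature.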
Numbers without * were called inactive; u = inconclusive; x = no result given; [ ] = another dose, or the depositor's remark. Calls follow the shape of the dose curve; as a rule, active = well fitted curve in the direction sought with a large enough effect; inconclusive = small, poorly fitted or top-dose-only effect, or another doubt; inactive = no such curve, though single readings can be large; an effect the other way counts as inactive or inconclusive. Potency is read from the fitted curve at half-maximal effect.

SMILES | SMN2 splice enh | ELG1 repair inh | FLuc modulator | NPC1 promoter act | Rab9 prom act | ELG1 genotox
Cc1ccc(-c2cn(-c3ccc(OC(F)F)cc3)c3[n+]2CCCCC3)cc1 | x | 9.2µM* | 0% | -21% | -27% | -7%
N#Cc1ccc(N=c2ssnc2Cl)cc1 | 14% | u | 15µM* | 9% | 9% | 0%
NS(=O)(=O)c1ccc(NC(=O)/C=C/c2cccs2)cc1 | x | u | 0% | 13% | 1% | 10%
O=C(COC(=O)/C=C/c1ccco1)Nc1ncc(Cl)cc1Cl | -15% | 2% | 1% | -2% | 1% | -1%
Cc1ccc(C)c2[nH]c(=O)c(C(c3nnnn3C(C)(C)C)N3CC=C(c4ccc(F)cc4)CC3)cc12 (centres undefined) | -22% | 7.3µM* | -1% | -2% | -1% | -7%
Cc1ccc(S(=O)(=O)c2cn(Cc3ccccc3)c3cc(N4CCCC4)c(F)cc3c2=O)cc1C | x | x | -1% | x | x | x
COc1ccc(CNC(=O)c2cc(-c3ccc(C)c(C)c3)n[nH]2)cc1 | x | x | 11µM* | x | x | x
Cc1nc(-c2ccccc2)sc1-c1ccnn1C | 13µM* | u | 4.8µM* | u | 2.2µM* | u
COCCn1c(=O)c(-c2ccc(OC)cc2)nc2cnc(Nc3ccccc3)nc21 | -2% | x | x | x | x | x
O=C(Nc1nc2c(F)cc(F)cc2s1)c1ccc(S(=O)(=O)N2CCc3ccccc32)cc1 | x | x | -16% | x | x | x
C/C(N)=C(/C#N)C(=O)CSc1nc2ccccc2c(=O)n1CCCO | -3% | -2% | 4% | 14% | -4% | 8%
CCCOC(=O)c1ccc(NC(=O)c2ccccc2OC)cc1 | -18% | u | u | 10% | 14% | 16%
Cc1ccc(OCC(=O)NNC(=S)NC(=O)C2CCCCC2)c(C)c1 | x | 1% | 5% | -6% | -1% | 3%
COc1ccc(-c2nc3n(c2C)CCC3)cc1 | x | u | u | 22% | 18% | 14%
Cc1cc(C(=O)N(C)C)sc1-c1ccccc1 | 10µM* | u | 21µM* | u | 28% | u
COc1ccc(-n2nc3ccc(NS(C)(=O)=O)cc3n2)cc1Cl | 25% | u | 3.4µM* | u | 25% | 16µM*
COc1cccc(CN2CCN(C(=O)c3ccc(-c4ccccc4)cc3)CC2)c1 | -22% | u | 2% | 8% | -3% | -8%
O=C(Nc1ccc(OCc2ccccc2)cc1)Nc1ccccc1C(=O)NCCCN1CCOCC1 | x | 24% | 19µM* | 1% | 5% | 6%
COc1ccc(OC)c(-c2cc(C(=O)Nc3c(C)nn(Cc4ccccc4Cl)c3C)no2)c1 | -25% | 0% | 6% | -10% | -2% | -11%
O=[N+]([O-])c1cccnc1Oc1ccc(C2SCCS2)cc1 | x | u | 21µM* | u | u | u
COc1ccccc1/C=C/c1nc2ccccc2n1C(C)C | u | x | 3.4µM* | x | x | x
CN1CCN(C2=NC(=O)/C(=C/c3cn[nH]c3-c3ccccc3)S2)CC1 | x | u | -17% | -3% | -7% | -9%
Cc1ccc(-c2nsc3c(N4CCC(C(N)=O)CC4)ncnc23)cc1 | -16% | u | 1.5µM* | 1.6µM* | 2.8µM* | u
Fc1ccc(CNc2ccc(N3CCN(Cc4ccccc4)CC3)cc2)cc1 | x | 7.3µM* | 6% | -5% | -3% | 25%
N#Cc1cccc(NC(=O)C2CCN(c3cnccn3)CC2)c1 | x | x | -7% | x | x | x
SMILES | SMN2 splice enh | ELG1 repair inh | FLuc modulator | NPC1 promoter act | Rab9 prom act | ELG1 genotox
O=[N+]([O-])c1ccc(-c2c(O)c3ccccc3c3nc4ccccc4nc23)cc1 | -69% | 23µM* | -15% | 0% | 2% | -8%
COc1ccc(Nc2ncnc3c2nc2n3CCCCC2)cc1 | x | x | 17µM* | x | x | x
CN(C(=O)COC(=O)c1nc(Cl)ccc1Cl)c1ccccc1 | x | 5% | -1% | 3% | 4% | 6%
Cc1cccc(N=Nc2cnc(N)s2)c1 | x | u | 6µM* | 3.2µM* | 3.2µM* | u
CC(C)Oc1ccc(C(=O)Nc2ccc3oc(-c4ccncc4)nc3c2)cc1 | 7% | x | -19% | x | x | x
CC(=O)N1CCN(c2ccc(NCc3ccc(C)s3)cc2)CC1 | -13% | -12% | -11% | 13% | 6% | -3%
O=C(O/N=C1/CCSc2ccccc21)c1ccccc1 | -12% | 27% | 0.67µM* | 7% | -5% | 0%
O=C(NNC(=O)c1cc(-c2ccncc2)nc2ccccc12)c1ccccc1F | x | u | 24µM* | 2% | 1% | 0%
Cc1ccc(-c2onc3ccc(C=O)cc23)cc1 | u | u | u | u | u | 5.2µM*
COc1ccccc1C(=O)NC(=S)N1CCc2ccccc21 | 6% | 3% | -20% | 1% | 0% | 5%
COc1ccc2oc(-c3ccc(C)c(NC(=O)COc4cc(C)cc(C)c4)c3)nc2c1 | 1% | x | -1% | x | x | x
CN(C)c1ccc(NC(=O)c2ccc(COc3cccc(Cl)c3)o2)cc1 | -5% | u | 9.5µM* | 20% | 29% | u
Cc1ccc(OCC(=O)N/N=C\c2c(C)[nH]n(-c3ccccc3)c2=O)c([N+](=O)[O-])c1 | -75% | u | u | -4% | -7% | 7%
COc1ccc(Cl)cc1S(=O)(=O)NCc1ccc2c(c1)CCN2C(=O)c1cccc(C)c1 | x | x | 3% | x | x | x
COc1cc2ccccc2cc1C(=O)NNC(=O)c1ccccc1O | x | 26µM* | u | 2% | 7% | 16%
COc1cc(-c2nc(SCC(=O)Nc3ccc4c(c3)OCO4)c(-c3ccccc3)[nH]2)cc(OC)c1OC | u | x | 8.5µM* | x | x | x

Assay outcomes (PubChem)
